# Measured values from the supplement of paper PMC3334620.
# In all, about 33,000 sequences were measured (“E-score (-0.5 to 0.5)”: median about -0.016, highest 2% from about 0.3 on). The full list was thinned out, with the highest values kept by preference.
# Target: T1, Yer184c (UniProt P39961)
# T1 sequence: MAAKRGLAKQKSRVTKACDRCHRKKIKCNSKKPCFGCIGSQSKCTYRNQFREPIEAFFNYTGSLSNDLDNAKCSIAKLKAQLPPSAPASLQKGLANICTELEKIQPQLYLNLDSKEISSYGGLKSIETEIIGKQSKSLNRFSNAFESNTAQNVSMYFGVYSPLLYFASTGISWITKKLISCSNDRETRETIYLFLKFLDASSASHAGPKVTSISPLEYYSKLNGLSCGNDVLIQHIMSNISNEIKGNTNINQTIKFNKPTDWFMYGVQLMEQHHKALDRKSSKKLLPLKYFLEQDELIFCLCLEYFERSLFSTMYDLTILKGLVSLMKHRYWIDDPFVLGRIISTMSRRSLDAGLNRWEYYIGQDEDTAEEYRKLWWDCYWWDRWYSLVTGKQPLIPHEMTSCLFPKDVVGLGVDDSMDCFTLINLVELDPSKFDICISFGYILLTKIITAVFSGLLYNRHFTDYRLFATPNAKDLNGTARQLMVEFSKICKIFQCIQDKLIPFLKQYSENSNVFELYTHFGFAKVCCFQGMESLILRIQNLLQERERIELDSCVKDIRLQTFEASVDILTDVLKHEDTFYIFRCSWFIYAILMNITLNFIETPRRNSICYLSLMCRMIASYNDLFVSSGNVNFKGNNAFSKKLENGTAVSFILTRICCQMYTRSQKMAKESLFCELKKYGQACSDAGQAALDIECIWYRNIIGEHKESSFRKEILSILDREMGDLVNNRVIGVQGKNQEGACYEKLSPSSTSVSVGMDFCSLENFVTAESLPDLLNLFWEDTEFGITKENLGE
# Assay: PBM E-score (8-mer binding enrichment) (E-score (-0.5 to 0.5)); higher = stronger / more preferred TF binding
# Details: protein concentration: 100 nM; construct: GST-full length
# Procedure: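 Universal 'all 10-mer' protein binding microarrays (Agilent AMADID 015681) probed with GST-tagged S. cerevisiae TFs (full-length or DBD) made by in vitro transcription/translation (PURExpress), about 100-200 nM. Bound TF was detected with fluorescent anti-GST. Each ungapped 8-mer (which stands for itself and its reverse complement) is scored by the PBM enrichment score (E-score), a modified Wilcoxon-Mann-Whitney statistic from -0.5 to +0.5, computed with the Universal PBM Analysis Suite. Scale: above 0.35 generally sequence-specific binding.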
row,Sequence,PBM E-score
1,GCATTAAA,0.149
2,GACAAAAC,0.0933
3,TCGGACGA,0.278
4,CTTTAGTA,-0.0339
5,AAGATAGT,0.108
6,ATCGCCGA,0.365
7,GACTAGTA,-0.12
8,CCGTTCCA,0.0249
9,TACAGTCA,-0.0508
10,GCCAACAC,0.0745
11,ATAAATTA,0.316
12,CAATTTGC,-0.0817
13,AATCGGAG,0.216
14,CTCCGGAC,0.328
15,ATTTGTGA,0.0908
16,AACGGAAG,0.179
17,ACTATGCA,-0.111
18,AGATGGCG,0.0474
19,CCTTCAGC,-0.152
20,ACGGATTA,0.183
21,CGGTCCGA,0.335
22,AGCCGGTC,0.144
23,TTAGCTAA,0.0769
24,AGTAATAC,0.106
25,AGCTTTTC,0.0452

row,Sequence,PBM E-score
1,ACCGGGAT,0.256
2,GGGCCGGA,0.244
3,CGCCCAAA,0.0692
4,AGTAACCG,0.117
5,CGGCTAAA,0.327
6,CACGGATG,0.108
7,GCCAACCA,-0.155
8,AGTCCGGC,0.289
9,ACACAGGT,-0.289
10,AATGTCCG,0.283
11,CGGCGGAA,0.298
12,ACATCCGG,0.397
13,CGCCGAGC,0.344
14,ACGCCGCC,-0.0562
15,ACCGGTAA,0.217
16,TAGCCGAA,0.276
17,TCCCGGCA,0.256
18,ATGTATGC,0.0572
19,AAAAATGT,0.0248
20,CGGCCGAC,0.381
21,CTTTATTC,0.0145
22,GCTTCCGA,0.306
23,CTGCGCAA,-0.0246
24,GGCCGACA,0.0888
25,CCCGGCCA,0.209

row,Sequence,PBM E-score
1,CCGCGGAG,0.333
2,GTTGGAGA,0.0278
3,CGGCCGTA,0.311
4,AACCGGGT,0.202
5,ATTATCCC,0.0672
6,CCGGGATC,0.339
7,AGAGTGAG,-0.128
8,CATCCGAC,0.247
9,AGCTGCCC,0.034
10,AGGTATTG,-0.0873
11,CGGCGCCG,0.443
12,GACAGAGC,-0.128
13,GAGCCGCA,0.0573
14,AGTTAACC,-0.0162
15,CCTACTGA,-0.151
16,GGGGTACA,-0.111
17,ATCAGCAG,0.0226
18,CCCCAATA,-0.244
19,CCGGAACA,0.435
20,CGGCGAAG,0.205
21,AACGGTAC,0.187
22,GAGCCGTA,0.307
23,CTTGGTGA,-0.0525
24,ATCTCACA,-0.0208
25,CGCCGGCA,0.345

row,Sequence,PBM E-score
1,AACCGAAT,0.199
2,AGAGCCGC,0.0235
3,ACTTCTAG,-0.28
4,AATGTTCG,0.0469
5,CCGCCGCG,0.172
6,CCGAATCC,0.322
7,ACTTTCTA,-0.0235
8,AGCAGTGC,-0.185
9,AGATTCAC,-0.157
10,TAAAGCGA,0.0559
11,ATCTCCAG,-0.0032
12,GGTGGGAC,-0.349
13,ATACCGAT,0.11
14,ATTTCCTG,0.186
15,CGTGCTGC,-0.0543
16,GATTCGCA,0.131
17,ACTGCCTC,-0.229
18,ATATACCC,0.021
19,AGAACGGC,0.176
20,GCCGATTA,0.274
21,CTGCAACA,0.152
22,CCCTCCGG,0.1
23,TCACGGAA,0.341
24,CTGGTGTA,-0.234
25,CCGTCCAG,0.122

row,Sequence,PBM E-score
1,ACGGCACC,-0.0473
2,CGGGACCG,0.31
3,ATACGGCC,0.153
4,ATTTTAAA,0.331
5,CGCGGCCC,0.0857
6,AAGGCTAT,-0.0663
7,CTCTTTCC,-0.089
8,CATCTCCG,0.37
9,CCTCCGTA,-0.0207
10,CAAGAATG,0.103
11,AATGAGAT,0.127
12,TAAAATTA,0.341
13,GGGCGGAA,0.0682
14,TGGCATAA,0.139
15,AATCGGAA,0.374
16,CCGGGATA,0.315
17,GGTATAAA,0.16
18,AGCCATCG,-0.189
19,ATGCCGAG,0.346
20,TGGGATAA,-0.0513
21,ACCTTACG,0.00591
22,CCGGCATC,0.322
23,CCGGATTC,0.33
24,GGGCAAGA,0.106
25,GATTTCGC,0.312

row,Sequence,PBM E-score
1,TAGCCGGA,0.401
2,AAATGCCG,0.353
3,CAGGAACA,-0.0366
4,AGCCGCGC,0.103
5,AACATCCC,0.141
6,ATTTCGGG,0.157
7,CATGTGAA,-0.0476
8,AATATGCA,-0.0575
9,GCGCCGGA,0.355
10,AGGCCGAA,0.302
11,CCCGCGGG,0.3
12,CGCTATGA,-0.0231
13,GGGAGTAA,0.109
14,CTGGAATC,-0.192
15,CGCAAGTA,0.0344
16,AACAAGAA,0.257
17,ATTAACCG,0.335
18,GGGCCGAA,0.243
19,ACAGACGG,-0.11
20,CTAGTAAC,-0.0898
21,CACCGAGA,-0.212
22,ATTCCGAC,0.211
23,ATACCCAT,-0.0126
24,CGTTGTTC,-0.00041
25,AAACGATC,0.161

row,Sequence,PBM E-score
1,GATCAATA,0.164
2,AATACCGA,0.165
3,AAGAAATG,0.227
4,GACCGGCC,0.203
5,AAGGCGTG,-0.149
6,CACTAGTC,-0.184
7,GTAGGTTA,-0.00416
8,CTCAAAGC,0.114
9,ACTCCGAG,0.233
10,ACCAGACT,-0.0238
11,CAGCCGGC,0.391
12,CCTCAACA,0.126
13,GGTGCCAC,-0.119
14,ACGCTAAA,0.0442
15,CTAAACGC,0.0164
16,GGAACCGA,0.248
17,ACAGCCCA,-0.0828
18,AGCGCCGC,0.0842
19,TGCCCGAA,0.0801
20,CTCCAGAG,-0.154
21,CGGGCTTA,0.157
22,ACAATCGC,0.0673
